Legend:
Assay in all cases: universal protein binding microarray (PBM); transcription factors of Arabidopsis thaliana; high values mean tight binding
GST-ATAF1 NAC domain = biological target: T1, GST-ATAF1 NAC domain (Arabidopsis thaliana, UniProt Q39013 7-158); conditions: protein: recombinant; tags: GST; chain copies: 2; dsDNA, one strand shown
T1 sequence: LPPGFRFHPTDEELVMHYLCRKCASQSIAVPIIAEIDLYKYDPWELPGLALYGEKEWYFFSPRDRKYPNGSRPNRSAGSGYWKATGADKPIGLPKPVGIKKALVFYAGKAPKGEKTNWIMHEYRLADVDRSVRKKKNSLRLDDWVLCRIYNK
Method in brief: (§1)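 GST-tagged NAC-domain, full-length or DNA-binding-domain proteins were induced in cells, with zinc acetate added for zinc-finger proteins. They were purified on glutathione–Sepharose 4B and quantified by A280 or anti-GST western blot. Each was applied at 200 to 500 nM final, in duplicate, to custom all-10-mer Agilent 4 × 180K arrays made double-stranded by primer extension, with gapped and ungapped 8-mers scored. Binding is the normalised enrichment score (E-score).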

[1] = biological target: T2, GST-ANAC092(1-285) full length (Arabidopsis thaliana, UniProt Q9FKA0 1-285); conditions: protein: recombinant; tags: GST; chain copies: 2; dsDNA, one strand shown
T2 sequence: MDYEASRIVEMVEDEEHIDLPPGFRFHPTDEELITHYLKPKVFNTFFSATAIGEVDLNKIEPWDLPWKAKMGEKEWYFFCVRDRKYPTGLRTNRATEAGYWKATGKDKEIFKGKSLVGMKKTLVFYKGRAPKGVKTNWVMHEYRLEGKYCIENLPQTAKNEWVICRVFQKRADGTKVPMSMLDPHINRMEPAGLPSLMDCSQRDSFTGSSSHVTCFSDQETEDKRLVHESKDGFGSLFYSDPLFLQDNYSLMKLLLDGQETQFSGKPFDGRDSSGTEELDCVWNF
Method in brief: as §1

GST-SND1(1-203) = biological target: T3, GST-SND1(1-203) (Arabidopsis thaliana, UniProt Q9LPI7 1-203); conditions: protein: recombinant; tags: GST; chain copies: 2; dsDNA, one strand shown
T3 sequence: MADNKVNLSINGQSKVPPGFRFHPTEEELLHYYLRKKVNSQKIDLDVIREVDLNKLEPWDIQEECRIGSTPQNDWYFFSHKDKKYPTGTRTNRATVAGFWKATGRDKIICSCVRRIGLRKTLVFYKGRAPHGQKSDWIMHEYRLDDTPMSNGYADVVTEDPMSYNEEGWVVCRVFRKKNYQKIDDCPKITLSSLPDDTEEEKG
Method in brief: as §1

GST-WRKY1(266-371) = GST-WRKY1(266-371) (Arabidopsis thaliana, UniProt Q9SI37 266-371); conditions: protein: recombinant; tags: GST; dsDNA, one strand shown
Method in brief: as §1

GST-ANAC019 NAC domain = biological target: T4, GST-ANAC019 NAC domain (Arabidopsis thaliana, UniProt Q9C932 14-162); conditions: protein: recombinant; tags: GST; chain copies: 2; dsDNA, one strand shown
T4 sequence: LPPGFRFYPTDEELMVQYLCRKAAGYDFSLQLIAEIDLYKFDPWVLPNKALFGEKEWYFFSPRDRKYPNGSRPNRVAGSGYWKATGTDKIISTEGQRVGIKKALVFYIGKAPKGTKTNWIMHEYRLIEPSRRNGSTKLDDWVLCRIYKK
Method in brief: as §1

GST-NTL6(1-168) = GST-NTL6(1-168) (Arabidopsis thaliana, UniProt Q9SCK6 1-168); conditions: protein: recombinant; tags: GST; chain copies: 2; dsDNA, one strand shown
Method in brief: as §1

GST-ANAC055(1-171) = biological target: T5, GST-ANAC055(1-171) (Arabidopsis thaliana, UniProt Q9LDY8 1-171); conditions: protein: recombinant; tags: GST; chain copies: 2; dsDNA, one strand shown
T5 sequence: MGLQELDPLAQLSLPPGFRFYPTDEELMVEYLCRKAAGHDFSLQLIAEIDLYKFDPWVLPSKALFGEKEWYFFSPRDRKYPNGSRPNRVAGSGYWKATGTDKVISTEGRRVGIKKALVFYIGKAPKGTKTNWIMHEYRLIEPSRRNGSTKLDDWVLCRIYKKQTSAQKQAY
Method in brief: as §1

GST-NST2(1-184) = biological target: T6, GST-NST2(1-184) (Arabidopsis thaliana, UniProt Q9M274 1-184); conditions: protein: recombinant; tags: GST; chain copies: 2; dsDNA, one strand shown
T6 sequence: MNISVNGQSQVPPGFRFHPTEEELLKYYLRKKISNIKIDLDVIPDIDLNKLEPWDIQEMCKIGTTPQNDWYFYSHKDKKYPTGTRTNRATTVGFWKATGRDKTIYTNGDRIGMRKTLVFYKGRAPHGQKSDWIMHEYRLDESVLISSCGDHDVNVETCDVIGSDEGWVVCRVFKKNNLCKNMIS
Method in brief: as §1

GST-NTL8 NAC domain = biological target: T7, GST-NTL8 NAC domain (Arabidopsis thaliana, UniProt Q9XIN7 14-156); conditions: protein: recombinant; tags: GST; chain copies: 2; dsDNA, one strand shown
T7 sequence: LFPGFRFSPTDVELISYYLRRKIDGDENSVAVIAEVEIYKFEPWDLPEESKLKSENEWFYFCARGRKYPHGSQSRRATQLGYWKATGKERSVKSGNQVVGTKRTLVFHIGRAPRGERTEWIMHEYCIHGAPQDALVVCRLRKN
Method in brief: as §1

GST-NAP(1-166) = biological target: T8, GST-NAP(1-166) (Arabidopsis thaliana, UniProt O49255 1-166); conditions: protein: recombinant; tags: GST; chain copies: 2; dsDNA, one strand shown
T8 sequence: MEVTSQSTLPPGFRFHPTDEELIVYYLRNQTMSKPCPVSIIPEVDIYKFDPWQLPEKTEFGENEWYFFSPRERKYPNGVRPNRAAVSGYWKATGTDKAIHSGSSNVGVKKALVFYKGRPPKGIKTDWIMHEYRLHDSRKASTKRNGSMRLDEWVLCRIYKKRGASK
Method in brief: as §1

GST-ANAC092(1-176) = biological target: T9, GST-ANAC092(1-176) (Arabidopsis thaliana, UniProt Q9FKA0 1-176); conditions: protein: recombinant; tags: GST; chain copies: 2; dsDNA, one strand shown
T9 sequence: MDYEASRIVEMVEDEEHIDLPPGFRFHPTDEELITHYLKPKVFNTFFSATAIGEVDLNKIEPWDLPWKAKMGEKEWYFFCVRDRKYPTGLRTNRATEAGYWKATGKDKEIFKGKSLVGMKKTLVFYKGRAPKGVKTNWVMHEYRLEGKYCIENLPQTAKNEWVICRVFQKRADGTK
Method in brief: as §1

Chain of GST-NTL6(1-168) (Q9SCK6 1-168): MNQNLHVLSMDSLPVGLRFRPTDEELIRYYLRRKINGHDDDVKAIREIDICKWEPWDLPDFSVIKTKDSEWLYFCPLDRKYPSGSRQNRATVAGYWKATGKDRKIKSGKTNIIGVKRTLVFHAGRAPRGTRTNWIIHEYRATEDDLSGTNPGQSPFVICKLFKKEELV
Chain of GST-WRKY1(266-371) (Q9SI37 266-371): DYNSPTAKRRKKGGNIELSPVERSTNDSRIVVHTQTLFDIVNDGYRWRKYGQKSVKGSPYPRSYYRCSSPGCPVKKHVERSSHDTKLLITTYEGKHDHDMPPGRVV

TAAAGTCA
binding signal (GST-ATAF1 NAC domain): 0.0969 E-score
binding signal [1]: 0.0547 E-score
binding signal (GST-SND1(1-203)): 0.0751 E-score
binding signal (GST-WRKY1(266-371)): 0.465 E-score

CGTAGTCA
binding signal (GST-ANAC019 NAC domain): 0.0805 E-score
binding signal (GST-ATAF1 NAC domain): 0.117 E-score
binding signal (GST-SND1(1-203)): 0.161 E-score
binding signal (GST-WRKY1(266-371)): 0.405 E-score

AATTGACT
binding signal (GST-NTL6(1-168)): 0.0713 E-score
binding signal (GST-ANAC055(1-171)): 0.0891 E-score
binding signal (GST-ATAF1 NAC domain): 0.141 E-score
binding signal [1]: 0.0602 E-score
binding signal (GST-NST2(1-184)): 0.125 E-score
binding signal (GST-SND1(1-203)): 0.0673 E-score
binding signal (GST-WRKY1(266-371)): 0.46 E-score

GTCAGTCA
binding signal [1]: 0.1 E-score
binding signal (GST-SND1(1-203)): 0.0958 E-score
binding signal (GST-WRKY1(266-371)): 0.426 E-score

CCTTTGAC
binding signal (GST-NTL8 NAC domain): 0.0589 E-score
binding signal (GST-SND1(1-203)): 0.101 E-score
binding signal (GST-WRKY1(266-371)): 0.475 E-score

TCAGTCAA
binding signal (GST-ATAF1 NAC domain): 0.0626 E-score
binding signal (GST-NTL8 NAC domain): 0.0655 E-score
binding signal (GST-SND1(1-203)): 0.0688 E-score
binding signal (GST-WRKY1(266-371)): 0.473 E-score

CTTAAGGA
binding signal (GST-NTL6(1-168)): 0.401 E-score
binding signal (GST-NST2(1-184)): 0.0872 E-score
binding signal (GST-NTL8 NAC domain): 0.179 E-score
binding signal (GST-SND1(1-203)): 0.265 E-score
binding signal (GST-WRKY1(266-371)): 0.07 E-score

ACGTTGAC
binding signal [1]: 0.144 E-score
binding signal (GST-NAP(1-166)): 0.0955 E-score
binding signal (GST-SND1(1-203)): 0.127 E-score
binding signal (GST-WRKY1(266-371)): 0.489 E-score

AAGTCAAT
binding signal (GST-NTL6(1-168)): 0.118 E-score
binding signal (GST-ATAF1 NAC domain): 0.126 E-score
binding signal [1]: 0.119 E-score
binding signal (GST-SND1(1-203)): 0.0507 E-score
binding signal (GST-WRKY1(266-371)): 0.481 E-score

GCGTCAAC
binding signal (GST-ANAC092(1-176)): 0.119 E-score
binding signal (GST-ANAC019 NAC domain): 0.0778 E-score
binding signal [1]: 0.109 E-score
binding signal (GST-NST2(1-184)): 0.0734 E-score
binding signal (GST-SND1(1-203)): 0.192 E-score
binding signal (GST-WRKY1(266-371)): 0.443 E-score

ACCGTTGA
binding signal (GST-ANAC092(1-176)): 0.112 E-score
binding signal [1]: 0.205 E-score
binding signal (GST-NAP(1-166)): 0.132 E-score
binding signal (GST-SND1(1-203)): 0.123 E-score
binding signal (GST-WRKY1(266-371)): 0.404 E-score

GTCAAGCA
binding signal [1]: 0.106 E-score
binding signal (GST-SND1(1-203)): 0.0699 E-score
binding signal (GST-WRKY1(266-371)): 0.44 E-score

TCAAGTCA
binding signal (GST-ANAC055(1-171)): 0.0629 E-score
binding signal (GST-ATAF1 NAC domain): 0.0801 E-score
binding signal [1]: 0.196 E-score
binding signal (GST-NST2(1-184)): 0.057 E-score
binding signal (GST-SND1(1-203)): 0.171 E-score
binding signal (GST-WRKY1(266-371)): 0.453 E-score

GGGGGAAA
binding signal (GST-ANAC092(1-176)): 0.117 E-score
binding signal (GST-NTL6(1-168)): 0.314 E-score
binding signal (GST-ANAC019 NAC domain): 0.12 E-score
binding signal [1]: 0.139 E-score
binding signal (GST-NTL8 NAC domain): 0.472 E-score
binding signal (GST-SND1(1-203)): 0.147 E-score
